# High-throughput results (PubChem)
# A selection: hits, their analogues and other compounds. The true share with any hit is near 12%.
# BAZ2B block – BAZ2B (human) inhibition | AID 504333 | AlphaScreen BAZ2B-H3K14Ac peptide displacement | Potency, µM (doses to about 114 µM), for the others: at the top dose activity change, negative = inhibition, usual class: inhibitors | actives 4.4% (n = 360,000) | Q9UIF8; note: % is set by controls: 0 for no effect and ±100 for the full control effect; nearly all actives have a fitted effect of over 60% in size
#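 Multi-concentration screen (max 110 uM) measuring displacement of acetylated histone H3 peptide from BAZ2B by AlphaScreen, using 50 nM protein, 50 nM peptide and 10 ug/mL streptavidin donor plus Ni-chelate acceptor beads.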
# Sfp PPTase inh – inhibitors of Bacillus subtilis Sfp phosphopantetheinyl transferase; Q9F4F7; Biochemical Sfp PPTase activity, qHTS; Potency, µM, without a hit: largest response in the series, negative = inhibition, actives largely listed as inhibitors; actives 3.5% (n = 310,000); AID 1490;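 note: the enzyme is Sfp with the accession as filed and its product quenches rhodamine fluorescence; 0% = enzyme reaction without inhibitor and -100% = no enzyme wells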
#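 Fluorescence-quenching assay: 15 nM Sfp-PPTase preincubated 15 min at room temperature with compound, then 5 uM rhodamine-CoA and 12.5 uM BHQ-2-labelled YbbR peptide added. Fluorescence (ex 525/em 598 nm) read at start and after 30 min; difference gives rate.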
# G9a block – blocks human histone lysine methyltransferase G9a; actives 8.8% (n = 350,000); G9a H3K9 monomethylation, AlphaScreen, 2 h; Potency, µM (series often up to 102 µM), for the others: at the highest dose activity, negative = inhibition, most hits filed as inhibitors; Q96KQ7; AID 504332; note: % is set by controls: 0 for no effect and ±100 for the full control effect; nearly all actives have a fitted effect of over 75% in size
#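 Signal arises when biotinylated H3K9 peptide, once monomethylated, bridges streptavidin donor and antibody-captured acceptor beads. Enzyme at 20 nM was preincubated 15 min with test compounds; peptide 500 nM and SAM 20 uM then reacted for 2 h.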
# JMJD2A Tudor inh – inhibitors of human JMJD2A Tudor domain | O75164 | AlphaScreen JMJD2A-Tudor / H3K4me3 peptide binding | Potency, µM (highest dose often 114 µM), for inactives: top-dose activity change, negative = inhibition, hits mostly inhibitors | actives 4.4% (n = 390,000); note: % is set by controls: 0 for no effect and ±100 for the full control effect; nearly all actives have a fitted effect of over 50% in size
# Target sequence (O75164 whole entry, looked up, the tested form may be a part): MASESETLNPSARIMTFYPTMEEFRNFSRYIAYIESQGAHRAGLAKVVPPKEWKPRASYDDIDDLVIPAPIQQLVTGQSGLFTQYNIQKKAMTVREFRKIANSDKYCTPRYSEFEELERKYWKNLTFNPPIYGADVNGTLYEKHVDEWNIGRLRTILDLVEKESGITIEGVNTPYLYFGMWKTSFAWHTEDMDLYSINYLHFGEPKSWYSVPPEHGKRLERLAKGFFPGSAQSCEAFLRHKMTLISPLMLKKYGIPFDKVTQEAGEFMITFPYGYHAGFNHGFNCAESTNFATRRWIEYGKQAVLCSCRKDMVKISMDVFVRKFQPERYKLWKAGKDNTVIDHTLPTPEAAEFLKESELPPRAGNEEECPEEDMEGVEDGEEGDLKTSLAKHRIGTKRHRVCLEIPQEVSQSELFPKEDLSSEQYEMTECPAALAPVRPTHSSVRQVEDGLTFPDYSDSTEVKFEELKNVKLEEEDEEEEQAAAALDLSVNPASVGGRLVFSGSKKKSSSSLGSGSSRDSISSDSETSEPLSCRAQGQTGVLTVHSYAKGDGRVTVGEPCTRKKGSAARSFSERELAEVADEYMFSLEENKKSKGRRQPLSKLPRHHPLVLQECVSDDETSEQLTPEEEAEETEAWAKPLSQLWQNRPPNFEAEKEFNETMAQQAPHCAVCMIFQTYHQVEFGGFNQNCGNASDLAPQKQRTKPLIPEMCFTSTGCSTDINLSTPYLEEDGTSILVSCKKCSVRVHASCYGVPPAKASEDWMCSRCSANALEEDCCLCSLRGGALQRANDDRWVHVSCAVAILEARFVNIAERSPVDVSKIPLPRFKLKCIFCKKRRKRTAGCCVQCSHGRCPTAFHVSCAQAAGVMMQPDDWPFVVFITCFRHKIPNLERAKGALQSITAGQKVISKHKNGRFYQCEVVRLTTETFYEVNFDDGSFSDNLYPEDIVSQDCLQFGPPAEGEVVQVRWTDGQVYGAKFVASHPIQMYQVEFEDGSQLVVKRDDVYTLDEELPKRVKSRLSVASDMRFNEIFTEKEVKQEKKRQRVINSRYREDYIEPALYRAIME
# HP1b chromo inh – blocks HP1-beta chromodomain binding to methylated histone tails | actives 0.56% (n = 390,000) | Potency, µM (series often up to 114 µM), for the others: top-dose activity change, negative = inhibition, actives largely listed as inhibitors | AlphaScreen HP1-beta / biotin-H3K9me3 peptide binding; note: nearly all actives have a fitted effect of over 70% in size
#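 AlphaScreen: HP1-beta (50 nM) preformed 30 min with biotin-H3(1-18)K9me3 peptide (50 nM) in PBS pH 7.4, 0.01% Tween-20. Compound added for 30 min at RT, then streptavidin donor/nickel chelate acceptor beads (10 ug/mL) for 30 min.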
# Active calls of the source: *; ? = inconclusive; nt = no result given; [ ] = remark or other dose. Calls come from the whole dose curve; as a rule, active = well fitted curve in the direction sought with a large enough effect; inconclusive = small, poorly fitted or top-dose-only effect, or another doubt; inactive = no such curve, though single readings can be large; an effect the other way counts as inactive or inconclusive. Potency is the fitted concentration of half-maximal effect.
SMILES,BAZ2B block,Sfp PPTase inh,G9a block,JMJD2A Tudor inh,HP1b chromo inh
COc1ccc2oc(C(=O)Nc3nc4ccccc4[nH]3)c(C)c2c1,-0.5%,?,7.7%[12.7 µM],-3.1%,44.9%
S=c1[nH]c2cc(-c3ccccc3)ccc2o1,?,?,10µM*,-19.9%,14.4%[57 µM]
O=C(Nc1cccs1)N1CCN(c2ncccn2)CC1,-6.0%,-23.2%,39.8µM*,-10.4%,26.9%
CCN(CC)c1ccc(N2C(=O)/C(=C/c3ccccn3)SC2=S)cc1,-14.9%,-9.7%,nt,-2.5%,-1.3%
CCN(C(=O)Cn1cc(C(F)(F)F)ccc1=O)c1c(N)n(Cc2ccccc2)c(=O)[nH]c1=O,-16.7%,?,36.4%,-6.8%,15.6%
CC(C)CN1CCNC(=O)C1CC(=O)NCCCN1CCCc2ccccc21 (centres undefined),79.4µM*,0.7%,-10.7%[12.7 µM],-34.0%,1.9%
CN(C)c1ccc(/C=C2\CCC/C(=C\c3ccccc3)C2=O)cc1,?,?,3.55µM*,?,-15.9%
COC(=O)c1cc(=O)nc2sc(-c3ccc(F)cc3)nn12,4.9%,22.4µM*,3.98µM*,-35.3%,?
COc1ccc2c(c1)-c1c(ssc1=S)C(C)(C)N2,12.6µM*,?,7.94µM*,20µM*,15.8µM*
Cc1cccc(NC(=O)Cn2c(O)c(N=NC(=O)c3ccccc3O)c3ccccc32)c1,79.4µM*,?,-6.3%[59 µM],?,22.1%
COc1ccc(C2=NO[C@@H]3C(=O)N(c4c(C)cccc4C)C(=O)[C@H]23)cc1OC,3.3%,8.8%,50.1µM*,-12.3%,43.0%
CCCCSc1nc2c([nH]1)c(=O)n(C)c(=S)n2C,nt,nt,nt,-8.3%,22.9%
CCN(CC)P(=O)(Nc1ccc(C)cc1Br)c1ccc(N(C)C)cc1NC(=O)c1ccco1 (centres undefined),?,-28.0%,39.8µM*,39.8µM*,?
CC1(CC(=O)Nc2ccccc2)NC(=S)N(c2ccccc2)N1 (centres undefined),?,?,?,5.62µM*,-7.3%
COCCSc1ccccc1C(=O)Nc1cc(C)on1,?,31.6µM*,1.12µM*,-19.2%,?
O=C(CC12CC3CC(CC(C3)C1)C2)NC(=S)NCc1ccccc1,-1.1%,17.0%,10.6%,15.2%[57.1 µM],62.0%
O=C1CC(c2ccco2)CC(O)=C1C=NCCN1CCN(C(=O)Nc2ccc(Cl)cc2)CC1 (centres undefined),-33.4%,7.5%,11.0%[59 µM],-14.5%,1.3%
C#CCOCCOCCOCCNc1nc(N2CCN(C(=O)C([C@@H](C)CC)n3cc(C(N)CC(C)C)nn3)CC2)nc(N2CCN(C(=O)[C@H](CCC(=O)O)n3cc(C(N)CC(C)C)nn3)CC2)n1 (some centres undefined),79.4µM*,0.2%,-39.2%[12.7 µM],79.4µM*,20.5%
S=c1[nH]nc(-c2ccc3ccccc3n2)n1-c1ccc2ncccc2c1,?,?,2µM*,-16.0%,15.9%
COc1ccc(CN2CCNC(=O)C2CC(=O)NC2CCCCCCC2)cc1OC (centres undefined),-24.4%,0.8%,-6.5%,-12.9%,26.0%
Cc1c(C(=O)N/N=C/c2ccc(Cl)cc2)[nH]c2ccc(Cl)cc12,-2.7%,?,42.6%[59 µM],-9.0%,32.9%
COc1ccc(C)cc1NC(=O)CN1c2ccccc2S(=O)(=O)c2ccccc21,-33.2%,nt,0.1%[59 µM],-15.0%,-5.3%
O=C(NCCSCc1c(F)cccc1Cl)c1ccco1,-37.8%,-21.9%,-41.3%,-15.5%,21.8%
CC(C)c1nnc(NC(=O)c2nc(S(=O)(=O)Cc3ccccc3F)ncc2Cl)s1,?,-24.4%,20µM*,4.5%,46.2%
Cc1cc(Cl)c(OCCOCCN2CCN(C)CC2)c(Br)c1,50.1µM*,?,?,7.94µM*,?
C=C(C)CN(CC)c1ccc(N2C(=O)CCCC2=O)cc1[N+](=O)[O-],4.6%,7.1%,-47.0%,-11.3%,20.8%
CCOc1ccc(NC(=O)c2ccc(CNc3c(NC4CCCCC4)c(=O)c3=O)cc2)cc1,10.9%,2.2%,-1.0%,-11.0%,32.4%
COc1ccc(CN2CCNC(=O)C2CC(=O)NC2CCCC2)cc1OC (centres undefined),-30.9%,10.1%,70.8µM*,?,4.2%
Cc1cc(S(=O)(=O)N2CCCOC2CNC(=O)C(=O)NCCCN2CCOCC2)ccc1F (centres undefined),-2.7%,4.4%,nt,-5.9%,35.7%
